SMILES strings stand for the structures. Among all 52,000 compounds or so, about 4,300 (8.3%) were called active. Only a selection was taken, and actives are over-represented in it overall. A number with no mark means an inactive call. No stated cut-off is given here; in the data, active means survival mostly below about 52% (no sharp cut-off); inactive means mostly above about 56%.

In this assay the test system is DeltatarO mutant. The experiment in a line: S. aureus survival, RN4220 and DeltatarO strains – OD600, teichoic acid synthesis inhibitors, primary screen (AID 463173). The conditions noted are these: S. aureus RN4220 wild type/DeltatarO growth, OD600, 18 h, stronger effect = lower value, screened at 18.75 µg/mL (by protocol).
Turning to `CCOc1ccc(-c2cc(NC(=O)Nc3ccccc3C(F)(F)F)c(C(=O)OC)s2)cc1`, the survival was 60%.
For the compound `O=C(c1ccc(CS(=O)c2ccccc2Cl)o1)N1CCN(c2cccc(C(F)(F)F)c2)CC1` (stereo unspecified), the survival was 60%.
Then `O=C(NCCCN1CCN(c2ccccc2F)CC1)C1COc2ccccc2C1` (stereo unspecified), with 92%; and `COc1ccccc1N1CCN(S(=O)(=O)CCNC(=O)COc2ccccc2F)CC1`, with 83%.
Then `Cc1cc(OCC(O)CN2CCN(c3cccc(Cl)c3)CC2)ccc1Cl` (stereo unspecified), with -1% (active).
In the case of `COc1ccc(-c2csc3nc(-c4ccccc4)oc(=O)c23)cc1OC`, the survival is 115%.
With `Cc1ccc(NC(=O)c2oc3ccccc3c2NC(=O)C2CCCCC2)cc1` the figure was 2% (active); with `CCCS(=O)(=O)c1ncc(Cl)c(C(=O)Nc2c(C(=O)c3ccccc3)oc3ccccc23)n1`, 102%; with `CCCNc1c2c(nc3ccccc13)CC(C)(C)CC2=O`, 66%.
Turning to `COc1ccc(Cl)cc1S(=O)(=O)N1CCN(C(=O)c2cc(-c3ccc(Br)cc3)n[nH]2)CC1`, the survival is 47% (active).
With `CCOc1ccc(S(=O)(=O)NCCc2sc3nc(-c4ccc(C)cc4)nn3c2C)cc1` the figure was 109%; with `CCOc1ccc(NC(=O)NCc2cccn2Cc2ccccc2)cc1`, 72%.
On to `Cc1ccc(C(=O)COC(=O)c2cc(-c3ccccc3)nc3ccccc23)cc1C`, for which the survival is 125%.
With `O=C(O)c1ccc(-c2nc3ccccc3[nH]2)cc1` the figure was 86%; with `COc1ccccc1N(CC(=O)N1CCC(C)CC1)S(=O)(=O)c1ccc(C)cc1`, 134%.
On to `CCOCN(C(=O)Cn1c(C)nc2ccccc21)c1c(C)cccc1CC`, for which the survival was 125%.
As to `O=C(Nc1cc2c(s1)CCCC2)c1ccccc1`, the survival was 46% (active).
Then `Cn1c(=O)n(C)c2cc(N3CCOCC3)c(NC(=O)c3ccccc3Br)cc21`, with 82%.
Then `CCCCNC(=O)c1ccc2c(c1)NC(=O)C(CS(=O)(=O)Cc1ccc(C)cc1)N2` (stereo unspecified), with 87%.
Then `CCn1c(C)c(C2N3CC4(C)CN2CC(CC)(C3)C4=O)c2ccccc21` (stereo unspecified), with 108%.
Regarding `CCS(=O)(=O)c1ncc(Cl)c(C(=O)NCc2ccccc2)n1`, the survival is 50%.
With `Cc1cc(C)cc(NC(c2cccc(Cl)c2)c2nnc(-c3ccccc3)o2)c1` (stereo unspecified) the figure was 92%; with `COc1cc(OC)cc(C(=O)Nc2ccc(-c3nc4cc(C(C)C)ccc4o3)cc2)c1`, 45% (active); with `CCn1c(SCC(=O)c2ccc(C)cc2)nnc1C1CC1`, 66%.
With `CC(=O)Nc1cccc(NC(=O)Cc2csc(COc3cccc(C)c3)n2)c1` the figure was 89%.
Then `Cc1ccc(CNC(=O)CSCc2nc(-c3ccc(Cl)cc3)oc2C)cc1`, with 66%; and `O=C(CSc1oc(-c2ccccc2)nc1S(=O)(=O)c1ccc(Cl)cc1)c1ccccc1`, with 44% (active); and `COc1ccc(N(Cc2ccccc2)C(=O)c2nc(S(C)(=O)=O)ncc2Cl)cc1`, with 51%.
For the compound `CCCn1c(=O)sc2cc(NC(=O)c3ccccc3OCC)ccc21`, the survival is 93%.
With `Cc1ccc(CN2C(=O)C3(c4ccccc42)N(c2cccc(F)c2)C(=O)CS3(=O)=O)cc1` (stereo unspecified) the figure was 75%; with `COc1ccc(OC)c(NC(=O)c2cc3cccc(OC)c3oc2=O)c1`, 77%; with `CCC(C)NC(=O)Cn1c(=O)n(Cc2ccc(C(=O)NCc3ccccc3OC)cc2)c(=O)c2ccccc21` (stereo unspecified), 84%.
With `O=c1oc2cc(O)ccc2cc1-c1nnc(Nc2ccccc2F)s1` the figure was 59%; with `CCOc1ccc(CNC(=O)C2CCCN(c3nn4cc(-c5ccc(OC)cc5)nc4s3)C2)cc1` (stereo unspecified), 99%; with `O=S(=O)(c1ccc2nc(N3CCN(c4ccccc4)CC3)ccc2c1)N1CCCCC1`, 6% (active).
Take `Cc1ccnc(NC(c2cc(C)ccc2O)c2ccc3cccnc3c2O)c1` (stereo unspecified): the survival was 4% (active).
Turning to `Cc1cc(NS(=O)(=O)c2ccc(NC(=O)COc3ccccc3Br)cc2)no1`, the survival is 67%.
With `Cc1ccc2c(c1)cc(C(=O)Nc1ccc(F)cc1F)n2C` the figure was 106%; with `COc1ccccc1CNC(=O)C1CCCN(S(=O)(=O)c2ccc3c(c2)CCCN3C(C)=O)C1` (stereo unspecified), 52% (active); with `O=C(NCC(c1ccco1)S(=O)(=O)c1cccs1)c1ccc(F)c(F)c1` (stereo unspecified), 75%.
Then `COc1ccc(-c2nsc(NC(=O)COc3ccccc3OC)n2)cc1`, with 61%.
Then `Cc1cccc(C)c1NC(=O)C(C)Sc1n[nH]c(-c2ccncc2)n1` (stereo unspecified), with 76%.
As for `CC(CNC(=O)CCCn1c(=O)c2cccn2c2ccc(F)cc21)c1ccccc1` (stereo unspecified), the survival is 35% (active).
With `O=c1c2nncn2ccn1-c1ccc(F)c(F)c1` the figure was 90%; with `O=C(Oc1c(Cl)cc(Cl)c2cccnc12)N1CCCCCC1`, 112%.
Then `O=C(O)c1cc(-c2ccccc2)on1`, with 100%; and `CC1=C(c2ccc(C)c(C)c2)S(=O)(=O)N=C1N1CCC(C(=O)Nc2cccc(F)c2)CC1`, with 79%; and `O=C(CCCSc1nc(-c2ccco2)cc(C(F)(F)F)n1)Nn1cnnc1`, with 72%.
Turning to `CCCOc1ccc(C(=O)NCC(c2ccc(OC)cc2)N2CCCCC2)cc1` (stereo unspecified), the survival was 84%.
Then `CCn1cc(C(=O)Nc2ccc(C(C)C)cc2)c2cc(OC)c(OC)cc2c1=O`, with 63%.
For `O=C1OC(Nc2ccccc2C(F)(F)F)c2ccccc21` (stereo unspecified), the survival was 45%.
For `CC(C)(C)c1ccc(Cn2c(Cc3ccccc3)nc3ccccc32)cc1`, the survival is 0% (active).
Then `CCOC(=O)c1c(C)[nH]c(C)c1S(=O)(=O)N(C)CC(=O)Nc1ccc(C)cc1Br`, with 72%; and `COc1cc(OC)cc(C(=O)Nc2ccc(-c3nc4ccccc4s3)c(C)c2)c1`, with 117%.
Then `Cc1ccc(NS(=O)(=O)c2ccc3c(c2)NC(=O)CCS3)cc1C`, with 79%; and `CC1C(=O)OC(c2ccccc2)C(C)(C)C1=O` (stereo unspecified), with 94%.
Consider `COc1ccc(-n2c(C)nc3c(cnn3-c3ccc(C)c(C)c3)c2=O)cc1Cl`, for which the survival was 118%.
Then `COCCNC(=O)CCn1nc(-c2ccc(Cl)cc2)c2ccccc2c1=O`, with 77%.
With `CCN(Cc1ccccc1)C(=O)c1cc2c(s1)-c1c(C)cccc1OC2` the figure was 55% (active); with `Cc1ccc(CNC(=O)CCCn2c(=O)c3ccccc3n(CC(=O)Nc3ccc(C)c(C)c3)c2=O)cc1`, 78%.
Then `CSc1nc(Nc2ccc(F)cc2)cc(-c2ccccc2)n1`, with -5% (active).
